Assay results published in PubChem BioAssay (NCI).
The panel holds about 79,000 compounds, 15% with a hit somewhere; the sample as a whole holds those more often. Calls of active or inactive are those of the source. Rule as the data show it: active = growth inhibition above about 70%; inactive = the rest.

How the values were obtained:
[1] = NCI Yeast Anticancer Drug Screen. Data for the rad52 strain (AID 147);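 also: 0% = growth of vehicle-treated control cultures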; settings: S. cerevisiae rad52 mutant growth inhibition, active compounds read high
In short: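 Compounds are applied to a genetically defined yeast strain lacking normal DNA damage repair, and inhibition of growth is expressed relative to cultures given vehicle only.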

[2] = NCI Yeast Anticancer Drug Screen. Data for the wt1 strain (AID 149);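 also: 0% = growth of vehicle-treated wt1 cultures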; settings: S. cerevisiae wt1 strain (SPY 50644) growth inhibition, active compounds read high
In short: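 Each compound is tested on wt1 yeast and the loss of growth versus vehicle gives the inhibition value.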

[3] = NCI Yeast Anticancer Drug Screen. Data for the rad50EPP+ strain (AID 151);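 also: 0% = growth of vehicle-treated control cultures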; settings: S. cerevisiae rad50 mutant strain, active compounds read high
In short: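 Compounds were applied to the rad50EPP+ yeast strain, which bears a defined DNA repair alteration, and growth inhibition was determined relative to vehicle-treated cultures.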

[4] = NCI Yeast Anticancer Drug Screen. Data for the mgt1 strain (AID 153); settings: S. cerevisiae mgt1 mutant growth inhibition, active compounds read high
In short: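 Strain: mgt1 yeast, one of a set carrying defined DNA damage repair or cell cycle control alterations. Compound-treated growth compared with vehicle.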

[5] = NCI Yeast Anticancer Drug Screen. Data for the rad50 strain (AID 155);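 also: 0% = growth of vehicle-only cultures of the same strain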; settings: S. cerevisiae rad50 strain growth inhibition, active compounds read high
In short: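 Vehicle-treated cultures provide the reference for the growth inhibition reported for compound-exposed, repair-deficient yeast.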

[6] = NCI Yeast Anticancer Drug Screen. Data for the mec2-1 strain (AID 157); settings: S. cerevisiae mec2-1 strain, active compounds read high
In short: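 Strain: mec2-1 (DNA repair/cell cycle alteration). Compound exposure, then growth measured; inhibition expressed relative to vehicle.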

[7] = NCI Yeast Anticancer Drug Screen. Data for the rad14 strain (AID 159);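 also: 0% = growth of vehicle-treated control cultures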; settings: S. cerevisiae rad14 strain growth inhibition, active compounds read high
In short: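 Inhibition of growth is reported for a repair-deficient yeast mutant following compound treatment, calculated relative to cultures that received vehicle.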

[8] = NCI Yeast Anticancer Drug Screen. Data for the sgs1 mgt1 strain (AID 161);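 also: 0% = growth of cultures given vehicle only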; settings: S. cerevisiae sgs1 mgt1 strain, active compounds read high
In short: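 Mutant yeast exposed to compound; growth scored against vehicle-only wells.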

[9] = NCI Yeast Anticancer Drug Screen. Data for the CLN2oe strain (AID 163);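 also: 0% = growth of vehicle-only control cultures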; settings: S. cerevisiae CLN2oe strain, active compounds read high
In short: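 Growth of a genetically modified yeast strain is measured after compound exposure and compared with cultures given vehicle alone.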

[10] = NCI Yeast Anticancer Drug Screen. Data for the cln2 rad14 strain (AID 165);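 also: 0% = growth equal to vehicle treated cultures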; settings: S. cerevisiae cln2 rad14 strain, active compounds read high
In short: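 Compounds are applied to the cln2 rad14 yeast strain, and growth is then compared with that of vehicle-treated cultures to give inhibition.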

[11] = NCI Yeast Anticancer Drug Screen. Data for the bub3 strain (AID 167); settings: S. cerevisiae bub3 mutant strain, active compounds read high
In short: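 Mutant yeast screening strain plus compound; vehicle-treated cultures serve as the 0% inhibition reference.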

[12] = NCI Yeast Anticancer Drug Screen. Data for the wt2 strain (AID 169); settings: S. cerevisiae wt2 strain growth inhibition, active compounds read high
In short: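 This strain belongs to a panel of yeast strains with defined genetic alterations in DNA damage repair or cell cycle control. Compounds are applied, and growth inhibition is measured against vehicle-treated cultures.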

[13] = NCI Yeast Anticancer Drug Screen. Data for the mlh1 strain (AID 171);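 also: 0% = growth of vehicle-treated control cultures of the same strain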; settings: S. cerevisiae mlh1 strain growth inhibition, active compounds read high
In short: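 Growth of the mutant yeast strain after compound exposure, expressed as inhibition relative to vehicle-only controls.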

[14] = NCI Yeast Anticancer Drug Screen. Data for the sgs1 strain (AID 173);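 also: 0% = growth of vehicle-only control cultures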; settings: S. cerevisiae sgs1 mutant, active compounds read high
In short: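 Growth of a yeast strain bearing a defined genetic alteration is measured after compound treatment. Inhibition is expressed relative to vehicle-only controls.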

[15] = NCI Yeast Anticancer Drug Screen. Data for the mlh1 rad18 strain (AID 175); settings: S. cerevisiae mlh1 rad18 strain growth inhibition, active compounds read high
In short: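 Read-out is yeast growth inhibition, calculated against vehicle-only controls. The compound was applied to a strain engineered with DNA damage repair alterations.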

[16] = NCI Yeast Anticancer Drug Screen. Data for the rad18 strain (AID 177); settings: S. cerevisiae rad18 mutant growth inhibition, active compounds read high
In short: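 Growth of the mutant yeast strain after compound exposure, normalised to vehicle-only cultures.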

[17] = at 5.0 µM (retest, dose inferred, filed as 0.5)
[18] = at 50.0 µM (retest, dose inferred, filed as 5.0)

Measured: growth inhibition

CC12CCC(CC(=O)/C1=C(/Br)I)C2(C)C (stereo not drawn)
inactive: [1]; at 1.2 µM 2% | [1]; at 3.7 µM 3% | [1]; at 11.0 µM 5% | [1]; at 33.0 µM 13% | [1]; at 100.0 µM 3% | [2]; at 1.2 µM -3% | [2]; at 3.7 µM -2% | [2]; at 11.0 µM -1% | [2]; at 33.0 µM -6% | [2]; at 100.0 µM -1% | [3]; at 1.2 µM 1% | [3]; at 3.7 µM 5% | [3]; at 11.0 µM 7% | [3]; at 33.0 µM 12% | [3]; at 100.0 µM 3% | [4]; at 1.2 µM -1% | [4]; at 3.7 µM -2% | [4]; at 11.0 µM 6% | [4]; at 33.0 µM -13% | [4]; at 100.0 µM 0% | [5]; at 1.2 µM 1% | [5]; at 3.7 µM -3% | [5]; [17] 1% | [5]; at 11.0 µM -18% | [5]; at 33.0 µM 14% | [5]; at 100.0 µM 5% | [6]; at 1.2 µM 0% | [6]; at 3.7 µM -2% | [6]; [17] -19% | [6]; at 11.0 µM -5% | [6]; at 33.0 µM 5% | [6]; at 100.0 µM -3% | [7]; at 1.2 µM 1% | [7]; at 3.7 µM 1% | [7]; at 11.0 µM 2% | [7]; at 33.0 µM 3% | [7]; at 100.0 µM 2% | [8]; [17] -9% | [9]; at 1.2 µM -1% | [9]; at 3.7 µM 4% | [9]; at 11.0 µM 2% | [9]; at 33.0 µM 0% | [9]; at 100.0 µM 6% | [10]; [17] 40% | [10]; [18] 68% | [10]; at 50.0 µM 63% | [11]; at 1.2 µM 5% | [11]; at 3.7 µM 11% | [11]; [17] -11% | [11]; at 11.0 µM 18% | [11]; at 33.0 µM 24% | [11]; at 100.0 µM 10% | [12]; at 1.2 µM -2% | [12]; at 3.7 µM -1% | [12]; at 11.0 µM 1% | [12]; at 33.0 µM 3% | [12]; at 100.0 µM 0% | [13]; at 1.2 µM 2% | [13]; at 3.7 µM -3% | [13]; at 11.0 µM 3% | [13]; at 33.0 µM 3% | [13]; at 100.0 µM -1% | [14]; at 1.2 µM -2% | [14]; at 3.7 µM -1% | [14]; at 11.0 µM 1% | [14]; at 33.0 µM 21% | [14]; at 100.0 µM 1% | [15]; [17] -18% | [16]; at 1.2 µM 3% | [16]; at 3.7 µM 10% | [16]; at 11.0 µM 31% | [16]; at 33.0 µM 39% | [16]; at 100.0 µM -1%
active: [5]; [18] 80% | [5]; at 50.0 µM 81% | [6]; [18] 95% | [6]; at 50.0 µM 90.4% | [8]; [18] 93% | [8]; at 50.0 µM 84.3% | [11]; [18] 94% | [11]; at 50.0 µM 78.3% | [15]; [18] 96% | [15]; at 50.0 µM 83.2%
